Records with an inconclusive call do not appear. Calls of active or inactive are those of the source. How the source made its calls, unless noted: active means hit-call score of the fitted dose curve at least 0.9, where 1 is the maximum; inactive means score below 0.9.
Legend:
[1] = ATG_TAL_CIS: Attagene CIS-FACTORIAL HepG2 Assay for human TAL Basal Promoter (AID 2282966); details: HepG2 Attagene cis-factorial TAL promoter reporter; actives raise or lower the signal;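 further: background control endpoint measuring basal TAL promoter reporter mRNA not a specific factor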
Procedure, shortened: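 Transiently transfected HepG2 (cis-regulated reporter units), 24 h treatment, mRNA read by fluorescent CE after RT-PCR; bidirectional fit, DMSO baseline.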

[2] = ATG_TGFb_CIS: Attagene CIS-FACTORIAL HepG2 Assay for human Transforming Growth Factor (TGF) (AID 2282967); details: HepG2 Attagene CIS TGFb reporter, mRNA transcription; actives raise or lower the signal
Procedure, shortened: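 HepG2 cells transiently transfected with cis-promoter-driven multiple reporter units measure endogenous TF activity; reporter mRNA quantified at 24 h by RT-PCR, FAM labeling, HpaI digestion and capillary electrophoresis. Bidirectional fit vs DMSO.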

[3] = ATG_VDRE_CIS: Attagene CIS-FACTORIAL HepG2 Assay for human Vitamin D Receptor Element (VDRE) (AID 2282968); details: HepG2 VDRE cis-reporter transcription, actives raise or lower the signal
Procedure, shortened: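 Readout is VDRE-driven reporter mRNA reflecting endogenous factor activity in human HepG2 cells, sampled 24 h post-dose. Quantification used labelled RT-PCR products separated by capillary electrophoresis; bidirectional analysis relative to DMSO.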

[4] = biological target: Nuclear receptor subfamily 1 group I member 3 (Homo sapiens) (UniProt Q14994); test: ATG_CAR_TRANS: Attagene TRANS-FACTORIAL HepG2 Assay for human Constitutive Androstane Receptor (CAR) (AID 2282969; active means hit-call score of the fitted dose curve at least 0.9, where 1 is the maximum;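 further: activators raise reporter mRNA above DMSO so AC50 marks induction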); details: HepG2 Attagene TRANS-FACTORIAL CAR reporter
Sequence of Nuclear receptor subfamily 1 group I member 3 (Homo sapiens) (Q14994 whole entry, looked up, the tested form may be a part): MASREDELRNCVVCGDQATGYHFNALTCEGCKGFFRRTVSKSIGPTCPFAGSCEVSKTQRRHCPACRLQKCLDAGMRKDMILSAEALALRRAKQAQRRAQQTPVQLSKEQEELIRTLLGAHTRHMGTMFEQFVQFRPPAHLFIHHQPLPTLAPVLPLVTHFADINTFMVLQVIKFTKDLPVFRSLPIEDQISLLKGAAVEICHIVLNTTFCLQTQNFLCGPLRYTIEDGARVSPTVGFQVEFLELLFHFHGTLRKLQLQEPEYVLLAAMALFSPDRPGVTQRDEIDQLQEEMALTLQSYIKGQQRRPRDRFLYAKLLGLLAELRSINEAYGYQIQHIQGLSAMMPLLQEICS
Procedure, shortened: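 Signal is reporter mRNA induction relative to DMSO, measured 24 h after dosing by RT-PCR with fluorescent primer extension and capillary electrophoresis. Human HepG2 liver cells carried transiently transfected chimeric NR-Gal4/GAL4-UAS reporter constructs.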

[5] = biological target: Estrogen receptor (Homo sapiens) (UniProt P03372); test: ATG_ERa_TRANS: Attagene TRANS-FACTORIAL HepG2 Assay for human Estrogen Receptor alpha (ERa) (AID 2282970; active means hit-call score of the fitted dose curve at least 0.9, where 1 is the maximum); details: HepG2 Attagene TRANS ERa GAL4 reporter, mRNA
Sequence of Estrogen receptor (Homo sapiens) (P03372 whole entry, looked up, the tested form may be a part): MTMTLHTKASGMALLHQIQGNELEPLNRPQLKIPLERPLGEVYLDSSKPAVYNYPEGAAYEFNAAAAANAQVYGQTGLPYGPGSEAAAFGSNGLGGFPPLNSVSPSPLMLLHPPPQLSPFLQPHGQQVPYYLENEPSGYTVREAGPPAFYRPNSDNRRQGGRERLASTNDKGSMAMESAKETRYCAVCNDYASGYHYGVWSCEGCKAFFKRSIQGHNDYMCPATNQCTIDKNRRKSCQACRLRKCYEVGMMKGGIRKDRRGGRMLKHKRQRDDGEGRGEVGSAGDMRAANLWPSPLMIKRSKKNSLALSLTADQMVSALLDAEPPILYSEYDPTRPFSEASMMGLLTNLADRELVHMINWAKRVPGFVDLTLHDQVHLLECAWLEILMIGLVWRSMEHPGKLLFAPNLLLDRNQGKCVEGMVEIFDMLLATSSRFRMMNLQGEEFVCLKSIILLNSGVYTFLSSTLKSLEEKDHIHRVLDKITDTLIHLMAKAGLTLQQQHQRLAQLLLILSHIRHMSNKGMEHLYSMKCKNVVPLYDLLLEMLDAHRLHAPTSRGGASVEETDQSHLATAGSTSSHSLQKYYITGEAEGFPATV
Procedure, shortened: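 One of 30 multiplexed endpoints from a HepG2 TRANS system, this one reports ERa-Gal4-driven reporter mRNA. Transcripts were quantified 24 hours post-dosing by fluorescent RT-PCR and capillary electrophoresis, with activity scored as induction over DMSO.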

[6] = biological target: X-box-binding protein 1 (Homo sapiens) (UniProt P17861); test: ATG_Xbp1_CIS: Attagene CIS-FACTORIAL HepG2 Assay for human X-box Binding Protein 1 (XBP1) (AID 2282972); details: HepG2 XBP1 cis-element reporter, Attagene multiplex; actives raise or lower the signal
Sequence of X-box-binding protein 1 (Homo sapiens) (P17861 whole entry, looked up): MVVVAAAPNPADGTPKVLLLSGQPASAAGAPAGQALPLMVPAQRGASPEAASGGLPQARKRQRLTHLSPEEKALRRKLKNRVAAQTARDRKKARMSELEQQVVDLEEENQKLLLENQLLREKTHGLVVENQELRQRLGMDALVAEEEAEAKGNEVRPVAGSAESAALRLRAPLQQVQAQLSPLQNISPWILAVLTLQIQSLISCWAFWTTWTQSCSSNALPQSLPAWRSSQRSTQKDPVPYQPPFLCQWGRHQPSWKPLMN
Procedure, shortened: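 Multiplexed cis-reporter readout in transfected HepG2 liver cells. Exposure lasted 24 hours. Activity in either direction was fitted against DMSO as negative control and baseline.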

[7] = ATG_GAL4_TRANS: Attagene TRANS-FACTORIAL HepG2 Assay for GAL4 (Internal Marker) (AID 2282976; active means hit-call score of the fitted dose curve at least 0.9, where 1 is the maximum); details: HepG2 Attagene TRANS GAL4 internal marker reporter
Procedure, shortened: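 HepG2 cells transiently transfected with multiplexed GAL4-UAS reporter constructs were dosed for 24 h. Reporter mRNA was measured by RT-PCR, 6-FAM primer extension, HpaI digestion and capillary electrophoresis, and gain of signal was fitted relative to DMSO.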

[8] = biological target: Estrogen-related receptor gamma (Homo sapiens) (UniProt P62508); test: ATG_ERRg_TRANS: Attagene TRANS-FACTORIAL HepG2 Assay for human Estrogen-Related Receptor gamma (ERRg) (AID 2282977; active means hit-call score of the fitted dose curve at least 0.9, where 1 is the maximum;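 further: hits increase reporter signal over DMSO so potencies reflect activators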); details: HepG2 Attagene TRANS reporter, ERRg transactivation
Sequence of Estrogen-related receptor gamma (Homo sapiens) (P62508 whole entry, looked up, the tested form may be a part): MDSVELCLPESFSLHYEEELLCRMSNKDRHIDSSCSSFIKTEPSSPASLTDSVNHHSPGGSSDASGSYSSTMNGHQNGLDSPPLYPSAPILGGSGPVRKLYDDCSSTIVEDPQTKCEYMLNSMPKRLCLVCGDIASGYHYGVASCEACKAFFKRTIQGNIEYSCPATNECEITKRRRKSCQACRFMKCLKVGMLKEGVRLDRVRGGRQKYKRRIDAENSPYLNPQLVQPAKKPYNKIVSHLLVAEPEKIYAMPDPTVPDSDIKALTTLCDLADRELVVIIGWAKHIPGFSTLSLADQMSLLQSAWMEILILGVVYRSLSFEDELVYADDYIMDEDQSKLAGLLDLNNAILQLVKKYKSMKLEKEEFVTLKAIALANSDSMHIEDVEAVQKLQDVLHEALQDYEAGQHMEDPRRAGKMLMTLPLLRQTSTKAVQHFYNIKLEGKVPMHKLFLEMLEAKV
Procedure, shortened: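 Induction of reporter transcripts through a chimeric NR-Gal4 protein is quantified in transfected human HepG2 liver cells after 24 h chemical exposure, using RT-PCR with capillary electrophoresis detection and DMSO as baseline.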

[9] = ATG_M_19_TRANS: Attagene TRANS-FACTORIAL HepG2 Assay for M19 Transcription Factor (Internal Marker) (AID 2282974; active means hit-call score of the fitted dose curve at least 0.9, where 1 is the maximum); details: HepG2 Attagene TRANS-FACTORIAL M19 internal marker reporter
Procedure, shortened: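 Measured here: internal-marker reporter transcript from HepG2 cells transfected with MRTUs, harvested at 24 h. cDNA PCR products were 6-FAM labelled by primer extension, cut with HpaI for 2 h at 37 C, and resolved by CE.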

[10] = biological target: Steroid hormone receptor ERR1 (Homo sapiens) (UniProt P11474); test: ATG_ERRa_TRANS: Attagene TRANS-FACTORIAL HepG2 Assay for human Estrogen-Related Receptor alpha (ERRa) (AID 2282971; active means hit-call score of the fitted dose curve at least 0.9, where 1 is the maximum); details: HepG2 Attagene TRANS reporter, ERRa transactivation
Sequence of Steroid hormone receptor ERR1 (Homo sapiens) (P11474 whole entry, looked up, the tested form may be a part): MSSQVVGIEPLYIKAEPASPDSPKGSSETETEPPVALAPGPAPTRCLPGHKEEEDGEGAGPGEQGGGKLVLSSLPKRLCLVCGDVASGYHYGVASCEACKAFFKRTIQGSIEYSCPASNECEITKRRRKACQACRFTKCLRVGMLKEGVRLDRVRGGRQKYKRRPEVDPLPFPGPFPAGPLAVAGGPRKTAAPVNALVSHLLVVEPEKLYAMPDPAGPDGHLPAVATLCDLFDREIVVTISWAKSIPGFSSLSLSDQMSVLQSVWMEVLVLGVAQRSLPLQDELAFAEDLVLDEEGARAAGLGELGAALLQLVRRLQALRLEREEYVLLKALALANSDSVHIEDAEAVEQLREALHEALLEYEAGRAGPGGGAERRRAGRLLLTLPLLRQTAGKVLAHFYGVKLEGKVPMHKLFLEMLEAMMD
Procedure, shortened: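 HepG2 cells transiently transfected with multiplexed GAL4-UAS reporter units reading chimeric ERRa-Gal4 activity; 24 h compound exposure. Reporter mRNA measured by RT-PCR, 6-FAM labelling, HpaI digest and capillary electrophoresis; gain of signal fitted versus DMSO baseline.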

Measured: AC50

O=C(O)c1cccc(C(F)(F)F)c1
inactive: [1] | [2] | [3] | [4] | [5] | [6] | [7] | [8]

COc1ccc(OC)c(OC)c1
inactive: [1] | [2] | [3] | [4] | [5] | [6] | [7]

c1ccc2c(c1)c1cccc3ccc4cccc2c4c31
inactive: [1] | [2] | [3] | [4] | [5] | [6] | [9]

Cc1ccccc1C=O
inactive: [1] | [2] | [3] | [4] | [5] | [6] | [9]

Nc1cccc(S(=O)(=O)c2cccc(N)c2)c1
inactive: [1] | [2] | [3] | [4] | [5] | [10] | [6] | [8]

O=C(O)COCCN1CCN(C(c2ccccc2)c2ccc(Cl)cc2)CC1 (stereo not given)
inactive: [1] | [2] | [3] | [4] | [5] | [6] | [9] | [7]

NC(=O)Nc1ccc(Cl)cc1
inactive: [1] | [2] | [3] | [4] | [5] | [10] | [6] | [9] | [7] | [8]

CCC(O)CO (stereo not given)
inactive: [1] | [2] | [3] | [4] | [5] | [6] | [9] | [7]

CC(=O)OCCC(C)CC(C)(C)C (stereo not given)
inactive: [1] | [2] | [3] | [4] | [5] | [6]

CC1=CCC(O)(C(C)C)CC1 (stereo not given)
inactive: [1] | [2] | [3] | [4] | [5] | [6] | [9] | [7]

O=C1O[C@@H]2[C@@H](O)[C@H](O)O[C@@H]2[C@H]1O
inactive: [1] | [2] | [3] | [4] | [5] | [10] | [6]

O=Nc1ccc(Nc2ccccc2)cc1
inactive: [1] | [2] | [6] | [9] | [8]
active: [3] 30.3 µM | [4] 26.7 µM | [5] 34.9 µM

CC1CCC(C(C)(C)O)CC1 (stereo not given)
inactive: [1] | [2] | [3] | [4] | [6] | [9] | [7]

CCCC(=O)C(C)=O
inactive: [1] | [2] | [3] | [4] | [10] | [6] | [8]

CCCCC(CC)COCCC#N (stereo not given)
inactive: [1] | [2] | [3] | [4] | [6]

COCCOCCOCCOCCOCCO
inactive: [1] | [2] | [3] | [4] | [10] | [6] | [9] | [8]

COc1cccc(OC)c1
inactive: [1] | [2] | [3] | [4] | [6] | [9] | [7]

CCCCOCCOCCSC#N
inactive: [1] | [2] | [3] | [4] | [6] | [9] | [7]

CCCC(=O)OCCC(C)CCC=C(C)C (stereo not given)
inactive: [1] | [2] | [3] | [4] | [10] | [6] | [9] | [7] | [8]

Cc1ccc(C=O)s1
inactive: [1] | [2] | [3] | [4] | [10] | [6] | [9] | [7] | [8]

Fc1c(F)c(F)c(Br)c(F)c1F
inactive: [1] | [2] | [3] | [4] | [6] | [9]

CCCCCCCCCCCCN(CCCCCCCCCCCC)CCCCCCCCCCCC
inactive: [1] | [2] | [3] | [4] | [6] | [9]

CC(=O)c1c(C)cc(C(C)(C)C)cc1C
inactive: [1] | [2] | [3] | [4] | [6]

Cc1c(Cl)c(=O)oc2cc(O)ccc12
inactive: [1] | [2] | [4] | [6] | [9] | [7]
active: [3] 149 µM

CC(C)=CCC[C@](C)(O)[C@@H]1CC=C(C)CC1
inactive: [1] | [2] | [3] | [4] | [6] | [9]

CC1=CC(=O)NS(=O)(=O)O1
inactive: [1] | [2] | [3] | [4] | [6] | [9]

N#Cc1ccc(CC(=NNC(=O)Nc2ccc(OC(F)(F)F)cc2)c2cccc(C(F)(F)F)c2)cc1
inactive: [1] | [2] | [3] | [4] | [6] | [9] | [7]

CNC(=O)Oc1ccc2c(c1)[C@]1(C)CCN(C)[C@@H]1N2C
inactive: [1] | [2] | [3] | [4] | [6] | [9]

From PubChem BioAssay (EPA / NIEHS)
